# Literature values, collected in PubChem BioAssay AID977608.
# In all, about 4,300 compounds went through this assay and about 4,300 (100%) were called active. No cut-off is given here; in the data, nearly all actives have IC50 up to about 1400 µM. The set was probably picked from earlier hits. Some of the results follow.
# Assay: literature IC50 values for PDB complexes, PDB-derived complexes (AID 977608)
# Conditions: PDB protein-ligand complexes
structure (smiles),measurement,setting,value
C/C(=C\CO[P+](O)(O)O[P+](O)(O)O)CS,IC50,"protein: 4-hydroxy-3-methylbut-2-enyl diphosphate reductase, PDB entry 4h4e",210 nM (active)
C/C(=C\CO[P+](O)(O)O[P+](O)(O)O)CN,IC50,"protein: 4-hydroxy-3-methylbut-2-enyl diphosphate reductase, PDB entry 4h4d",150 nM (active)
C[C@]1(c2cc(NC(=O)c3ccc(C#N)cn3)ccc2F)NC(N)O[C@@H](C(F)(F)F)[C@@H]1F (stereo partly drawn),IC50,"protein: Beta-secretase 1, PDB entry 4j1i",40 nM (active)
C[C@]1(c2cc(NC(=O)c3ccc(C#N)cn3)ccc2F)NC(N)O[C@H](C(F)(F)F)[C@@H]1F (stereo partly drawn),IC50,"protein: Beta-secretase 1, PDB entry 4j1k",13 nM (active)
O=C(CCc1cc(C(=O)c2cccc(F)c2)c[nH]1)C[C@@H](O)C(=O)O,IC50,"protein: DNA nucleotidylexotransferase, Tdt core, PDB entry 4iqt",780 nM (active)
CC(=O)O[C@]1(C(C)=O)CC[C@H]2[C@@H]3CCC4=CC(=O)CCC4=C3[C@@H](c3ccc(N(C)C)cc3)C[C@@]21C,IC50,"protein: Progesterone receptor, PDB entry 4oar",0.038 nM (active)
CC(C)C1=CC2=CC(=O)[C@H]3C(C)(C)CCC[C@]3(C)C2=C(O)C1=O,IC50,"protein: Farnesyl pyrophosphate synthase HsFPPS-11, PDB entry 4p0x",1200 nM (active)
O=C1N=CN2NC(Sc3ccc(F)cc3F)=CC=C2C1c1c(Cl)cccc1Cl (stereo not drawn),IC50,"protein: human p38 kinase, Mitogen-activated protein kinase 14, MAPK14, PDB entry 3fc1",10 nM (active)
CCCNc1nc(N)c(C(O)c2cccnc2)s1 (stereo not drawn),IC50,"protein: Cyclin-dependent kinase 2, PDB entry 3qtq",3100 nM (active)
CCCNc1nc(N)c(C(O)c2ccccn2)s1 (stereo not drawn),IC50,"protein: Cyclin-dependent kinase 2, PDB entry 3s0o",33000 nM (active)
CC(C)Nc1nc(N)c(C(O)c2cccnc2)s1 (stereo not drawn),IC50,"protein: Cyclin-dependent kinase 2, PDB entry 3rk9",520 nM (active)
CCCNc1nc(N)c(C(O)c2cccc([N+](=O)[O-])c2)s1 (stereo not drawn),IC50,"protein: Cyclin-dependent kinase 2, PDB entry 3r8v",2900 nM (active)
CCCNc1nc(N)c(C(O)c2ccc3ccccc3c2)s1 (stereo not drawn),IC50,"protein: Cyclin-dependent kinase 2, PDB entry 3r8u",5000 nM (active)
CCCNc1nc(N)c(C(O)c2ccncc2)s1 (stereo not drawn),IC50,"protein: Cyclin-dependent kinase 2, PDB entry 3r8z",49000 nM (active)
COc1cc2nccc(Oc3ccc4oc(Nc5ccc(Cl)cc5)nc4c3)c2cc1OC,IC50,"protein: ALK tyrosine kinase receptor (C1097S, R1275Q mutation), PDB entry 4fny",16 nM (active)
CC(=O)Nc1cccc(-c2ccn([C@@H](Cc3cc[n+]([O-])cc3)c3ccc(OC(F)F)c(OCC4CC4)c3)n2)c1,IC50,"protein: cAMP-specific 3',5'-cyclic phosphodiesterase 4D, PDB entry 3v9b",0.5 nM (active)
CN1C2=C(NC[C@@H]1CNc1ccc(C(=O)N[C@@H](CCC(=O)N[C@@H](CCC(=O)O)C(=O)O)C(=O)O)cc1)NC(N)=NC2O (stereo partly drawn),IC50,"protein: Cyclic AMP-GMP synthase DncV (deletion mutant D-loop), PDB entry 4u0n",1690 nM (active)
CN1C2C(=NC[C@@H]1CNc1ccc(C(=O)N[C@@H](CCC(=O)N[C@@H](CCC(=O)O)C(=O)O)C(=O)O)cc1)NC(N)=NC2O (stereo partly drawn),IC50,"protein: Cyclic AMP-GMP synthase DncV (D193N mutant), PDB entry 4u0m",1690 nM (active)
same,IC50,"protein: Cyclic AMP-GMP synthase DncV, PDB entry 4u03",1690 nM (active)
O=C(Nc1nc2ccccc2s1)c1cccc2c1CN(c1nc(C(=O)O)c(CCCOc3ccc(-n4ncc5cncnc54)cc3)s1)CC2,IC50,"protein: Bcl-2-like protein 1 Bcl-xL, PDB entry 4tuh",100000 nM (active)
Cc1c(-c2c([C@H](OC(C)(C)C)C(=O)O)n(C)c(=O)c3ccccc23)cc(F)c2c1CCCO2,IC50,"protein: HIV-1 Integrase HIV-1 IN, PDB entry 4ojr",38 nM (active)
CCc1sc(-c2ccc(OC)c(OCCF)c2)nc1CSc1nc(N)cc(N)n1,IC50,"protein: Deoxycytidine kinase, Human dCK C4S-S74E mutant, PDB entry 4jlm",22.7 nM (active)
Cc1ccc(CN(C)c2cc(C)nc3ncnn23)cc1,IC50,"protein: Bromodomain-containing protein 4, PDB entry 4men",125000 nM (active)
C[N+](C)(C)CCCC(=O)O,IC50,"protein: human gamma-butyrobetaine hydroxylase, PDB entry 4c5w",3300 nM (active)
COc1cc(Nc2nccc(Nc3ccc4c(C)[nH]nc4c3)n2)cc(OC)c1OC,IC50,"protein: Bromodomain-containing protein 4 BRD4-1, PDB entry 4o78",4600 nM (active)
COc1cc(NC(=O)c2cccc3cccnc23)c(OC)cc1Cl,IC50,"protein: 3-OXOACYL-[ACYL-CARRIER-PROTEIN] REDUCTASE FABG, PDB entry 4bo1",50 nM (active)
CC(C)(C)OC(=O)NCc1cn([C@H]2C[C@@H](C(=O)N3CCC[C@H]3C=N)N(C(=O)CCCc3ccccc3)C2)nn1,IC50,"protein: PROLYL ENDOPEPTIDASE, PDB entry 4bcc",9 nM (active)
[N-]=[N+]=N[C@H]1C[C@@H](C(=O)N2CCC[C@H]2C=N)N(C(=O)CCCc2ccccc2)C1,IC50,"protein: PROLYL ENDOPEPTIDASE, PDB entry 4bcb",3 nM (active)
CC(C)C[C@H](NC(=O)[C@@H](Cc1ccc(CN)cc1)NC(=O)[C@H](Cc1ccccc1)N=[N+]=[N-])C(=O)N[C@H](CCS(C)(=O)=O)Cc1ccc(CN)cc1,IC50,"protein: yeast 20S proteasomes, PDB entry 4inu",0.55 nM (active)
Cc1c(O)cccc1C(=O)N[C@H](C(=O)N[C@@H](CO)C(=O)N[C@H](CCS(C)(=O)=O)Cc1ccc(CN)cc1)C(C)C,IC50,"protein: yeast 20S proteasomes, PDB entry 4int",1600 nM (active)
NC(=O)[C@H](CCCCNC(=O)[C@@H](Cc1ccc(C(=O)c2ccccc2)cc1)NC(=O)CCC1CCCCC1)NC(=O)/C=C/C(=O)O,IC50,"protein: Cysteine-free Human Insulin Degrading Enzyme, PDB entry 4lte",60 nM (active)
COc1cccc(C(O)c2sc(Nc3ccccc3)nc2N)c1 (stereo not drawn),IC50,"protein: Cyclin-dependent kinase 2, PDB entry 3qts",3100 nM (active)
Nc1nc(Nc2ccc(S(N)(=O)=O)cc2)sc1C(O)c1ccccc1 (stereo not drawn),IC50,"protein: Cyclin-dependent kinase 2, PDB entry 3rak",130 nM (active)
COc1cccc(C(O)c2sc(Nc3ccc(S(N)(=O)=O)cc3)nc2N)c1 (stereo not drawn),IC50,"protein: Cyclin-dependent kinase 2, PDB entry 3ral",100 nM (active)
COc1ccc(C(O)c2sc(Nc3ccc(S(N)(=O)=O)cc3)nc2N)cc1 (stereo not drawn),IC50,"protein: Cyclin-dependent kinase 2, PDB entry 3s1h",17000 nM (active)
Nc1nc(Nc2ccc(S(N)(=O)=O)cc2)sc1C(O)c1cccc([N+](=O)[O-])c1 (stereo not drawn),IC50,"protein: Cyclin-dependent kinase 2, PDB entry 3qtx",70 nM (active)
COc1ccc(Nc2nc(-c3cccc(C(=O)Nc4ccc(C(=O)O)cc4)c3)c[n+]3cc[nH]c23)cc1OC,IC50,"protein: Tyrosine-protein kinase SYK, PDB entry 4pv0",0.85 nM (active)
COc1ccc(Cc2nn3c([C@@H](CCCc4ccccc4)[C@@H](C)O)nc(C)c3c(=O)[nH]2)cc1OC,IC50,"protein: cGMP-dependent 3',5'-cyclic phosphodiesterase, PDB entry 4htx",4.7 nM (active)
